Measured values published in PubChem BioAssay AID689 (Sanford-Burnham Center for Chemical Genomics, 2007).
Screen size: about 62,000 compounds; about 80 (0.1%) were called active. Only a sample is shown. Results with a measured potency or affinity are listed apart. Values without a mark were called inactive. How the calls were made is not given here.

Molecular target: Ephrin type-A receptor 4 (Mus musculus) (UniProt Q03137)
Experiment: EphA4 ligand-binding antagonists – biochemical, colorimetric, mouse EphA4, primary screen (AID 689)
Details: EphA4-AP binding to KYL peptide, pNPP A405, at 10 µM, hits give high values

Chain of Ephrin type-A receptor 4 (Mus musculus) (Q03137 whole entry, looked up): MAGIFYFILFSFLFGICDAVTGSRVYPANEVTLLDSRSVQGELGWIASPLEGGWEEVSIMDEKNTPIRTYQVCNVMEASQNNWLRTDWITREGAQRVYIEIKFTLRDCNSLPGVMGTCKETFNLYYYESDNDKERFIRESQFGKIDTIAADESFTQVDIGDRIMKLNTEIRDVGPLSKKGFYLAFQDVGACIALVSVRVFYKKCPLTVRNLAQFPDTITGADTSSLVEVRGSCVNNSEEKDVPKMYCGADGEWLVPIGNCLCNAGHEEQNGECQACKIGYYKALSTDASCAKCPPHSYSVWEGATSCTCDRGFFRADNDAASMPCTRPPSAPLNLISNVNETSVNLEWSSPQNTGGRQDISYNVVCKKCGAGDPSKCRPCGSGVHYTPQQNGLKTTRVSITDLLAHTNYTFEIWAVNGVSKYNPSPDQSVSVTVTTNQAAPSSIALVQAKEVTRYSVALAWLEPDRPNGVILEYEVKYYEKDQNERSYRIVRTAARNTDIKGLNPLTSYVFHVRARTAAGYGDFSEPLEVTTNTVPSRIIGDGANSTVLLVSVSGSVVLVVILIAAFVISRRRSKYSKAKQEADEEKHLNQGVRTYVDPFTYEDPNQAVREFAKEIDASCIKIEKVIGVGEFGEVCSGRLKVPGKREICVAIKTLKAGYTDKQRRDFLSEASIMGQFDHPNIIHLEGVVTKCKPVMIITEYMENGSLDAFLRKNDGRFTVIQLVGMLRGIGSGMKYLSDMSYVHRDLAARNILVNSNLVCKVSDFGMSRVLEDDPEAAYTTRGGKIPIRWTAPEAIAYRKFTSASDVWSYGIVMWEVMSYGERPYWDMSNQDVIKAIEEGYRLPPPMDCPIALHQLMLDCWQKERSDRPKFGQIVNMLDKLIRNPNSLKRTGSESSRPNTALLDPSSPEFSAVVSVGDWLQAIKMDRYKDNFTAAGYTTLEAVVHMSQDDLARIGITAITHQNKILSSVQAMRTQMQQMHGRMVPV

Row | SMILES | inhibition
1 | Oc1c(/C=N/c2ncn[nH]2)ccc2ccccc12 | -0.6%
2 | O=c1oc2ccccc2c(O)c1/C=N/c1ccccn1 | -4.8%
3 | Cc1ccc(CNC(=O)C2CCCCC2C(=O)O)cc1 (stereo not given) | -8.9%
4 | COc1cc(C(=O)Nc2c(-c3ccccc3)c3cc(Br)ccc3[nH]c2=O)cc(OC)c1OC | -0.5% [this sample at 5 µg/mL]
5 | COc1ccc(OC)c(NC(=O)Cn2c(-c3ccc(Cl)cc3)noc2=O)c1 | -3.5%
6 | CCCC(=O)N1CCN(c2ccc(NC(=O)c3ccccc3)cc2)CC1 | -0.5%
7 | COc1ccc(NC(=O)CN2C(=O)C(C)Oc3ccccc32)cc1 (stereo not given) | -3%
8 | O=CNCCCc1nc2ccccc2n1Cc1ccccc1 | 7.7%
9 | O=[N+]([O-])c1cccc(S(=O)(=O)N2CCOCC2)c1 | 2.9% [this sample at 5 µg/mL]
10 | CCn1c2ccccc2c2nc3cc(S(=O)(=O)N4CCOCC4)ccc3nc21 | 32.3%
11 | O=C(NC1CCCC1)c1ccc2nc(-c3ccco3)c(-c3ccco3)nc2c1 | 18.8%
12 | O=C(NCc1ccccc1)c1ccc2nccnc2c1 | -12.5%
13 | O=C(NCc1ccccc1)c1cccc(NC(=O)c2ccco2)c1 | -2.1%
14 | COc1ccc(CCNC(=O)c2ccc3nc(-c4ccco4)c(-c4ccco4)nc3c2)cc1OC | 24.1%
15 | CCOC(=O)N1CCC(NC(=O)c2cc(C)c3c(C)nn(-c4ccccc4)c3n2)CC1 | -3.2%
16 | COc1c(Cl)cc(C(=O)Nc2cccc3ccccc23)cc1Cl | -13.9% [this sample at 5 µg/mL]
17 | CCc1nc(SCc2nc3ccccc3[nH]2)c2oc3ccccc3c2n1 | 12.7%
18 | Cc1sc(NC(=O)CN(C)C2CCCCC2)nc1-c1ccc2c(c1)CCN2S(=O)(=O)c1ccccc1 | -7%
19 | O=C(Cc1ccc(F)cc1)Nc1ccccc1Br | -10% [this sample at 5 µg/mL]
20 | CCOC(=O)c1cc(OC(=O)c2ccccc2)n(-c2ccccc2)n1 | 0.3%
21 | CCOC(=O)c1c(C)oc2ccc(OC(=O)c3ccccc3OC)cc12 | -1% [this sample at 5 µg/mL]
22 | Cc1onc(-c2ccccc2Cl)c1C(=O)Nc1ccccc1N1CCOCC1 | 4%
23 | Cc1nn(-c2ccc(Cl)cc2)c2sc(C(=O)N3CCN(C(=O)c4ccco4)CC3)cc12 | -24.1%
24 | CCCCc1nnc(SCc2ccc(OCC)cc2)n1N | -2.2%
25 | COc1cc2[nH]c3c(N4CCC(C(N)=O)CC4)ncnc3c2cc1OC | -14.4%
26 | CCSc1ncnc2c1sc1nc(-c3ccco3)c3c(c12)CC(C)(C)OC3 | -1.2%
27 | CSc1nc(NCc2ccco2)c2sc3nc(C(C)C)c4c(c3c2n1)CC(C)(C)OC4 | -8.5%
28 | CSc1nc(N(C)CCO)c2sc3nc(-c4ccco4)c4c(c3c2n1)CCC4 | 46.9%

Row | SMILES | inhibition
29 | CSc1nc(N2CCN(CCO)CC2)c2sc3nc(-c4ccco4)c4c(c3c2n1)CCC4 | -2.2%
30 | COC(=O)c1c(C)oc2ccc(OCc3ccccc3Br)cc12 | -1.2% [this sample at 5 µg/mL]
31 | CC1CCN(c2cc(N3CCOCC3)c([N+](=O)[O-])cc2F)CC1 | 17.1%
32 | c1ccc(-c2nc(-n3nc4ccccc4n3)nc3ccccc23)cc1 | -3.4%
33 | CCCCCn1c(N)c(C#N)c2nc3ccccc3nc21 | 0.7%
34 | CCCn1cnc2c(c1=O)c1nc3ccccc3nc1n2CCc1ccccc1 | -9.5%
35 | Cn1nc(-c2ccccc2)c2nc3ccccc3nc21 | 45.4%
36 | CCCCn1c2nc3ccccc3nc2c2c(=O)n(CCC)cnc21 | -2.2%
37 | CCCn1nc(NS(=O)(=O)c2ccccc2)c2cc3ccccc3nc21 | -10.6%
38 | CCCCn1c2nc3ccccc3nc2c2c(=O)n(C(C)CC)cnc21 (stereo not given) | 0.6%
39 | CCCCCn1c2nc3ccccc3nc2c2c(=O)n(CC(C)C)cnc21 | -9.1%
40 | COc1cc(NC(=O)c2cnn3c2NC(c2ccc(Br)cc2)CC3C(F)(F)F)cc(OC)c1OC (stereo not given) | -4.6% [this sample at 5 µg/mL]
41 | COc1ccc(-c2c(C(C)=O)c(C)nc3sc4c(c23)NC(c2ccccc2)NC4=O)cc1 (stereo not given) | -23.5%
42 | CC1(C)CC(=O)C2=C(C1)N(Cc1ccco1)C(=O)NC2(C(F)(F)F)C(F)(F)F | -8.1%
43 | Oc1ccc(N2CCN(c3ncnc4sc5c(c34)CCC5)CC2)cc1 | -17.1%
44 | COc1ccccc1CNC(=O)c1oc2ccc(S(=O)(=O)N3CCCC3)cc2c1C | 2.1%
45 | Cc1[nH]n(CCC#N)c(=O)c1CC(=O)N1CCN(c2ccccc2)CC1 | -10.6%
46 | O=C(Nc1ccc2nn(-c3ccccc3)nc2c1)c1ccc(Cl)c([N+](=O)[O-])c1 | -18.3% [this sample at 5 µg/mL]
47 | CCOC(=O)C(C)(C)C(=O)C(C)(C)C(O)c1ccccn1 (stereo not given) | -7.7%
48 | CC(C)Cn1c(N)c(C(=O)CSc2nnnn2C)c(=O)n(C)c1=O | -12%
49 | Cc1ccc(S(=O)(=O)NCCn2c(C)cc3ccccc32)cc1 | 13.5%
50 | Cc1cc2ccccc2n1CCNC(=O)C1CCCC1 | 0.5%
51 | CCOc1ccc(NS(=O)(=O)c2ccc(OC)c(C)c2)cc1 | -20.6%
52 | O=C(Nc1nc(-c2ccccc2)c(-c2ccccc2)s1)c1ccc(S(=O)(=O)N2CCCC2)cc1 | 8.7% [this sample at 5 µg/mL]
53 | Cc1ocnc1C(=O)Nc1ccc(Cl)cc1 | -10.1%
54 | CC(=O)C12c3ccccc3C(c3ccccc31)C1C(=O)NC(=O)C12 (stereo not given) | -14.2% [this sample at 5 µg/mL]
55 | CCOc1ccc(N(CC(=O)Nc2ccc(Br)cc2)S(=O)(=O)c2ccc(SC)cc2)cc1 | -3.8% [this sample at 5 µg/mL]
